Among the data in ChEMBL document CHEMBL1961873, “Compounds: GSK PKIS; Assays: Nanosyn kinase panel” (2012) are inhibition values, retold here.

The target in test [1] is T1, Serine/threonine-protein kinase D2 (Homo sapiens) (UniProt Q9BZL6).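 Further: mean value of PRKD2 inhibition, from the GSK PKIS screening panel.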
T1 sequence (whole entry): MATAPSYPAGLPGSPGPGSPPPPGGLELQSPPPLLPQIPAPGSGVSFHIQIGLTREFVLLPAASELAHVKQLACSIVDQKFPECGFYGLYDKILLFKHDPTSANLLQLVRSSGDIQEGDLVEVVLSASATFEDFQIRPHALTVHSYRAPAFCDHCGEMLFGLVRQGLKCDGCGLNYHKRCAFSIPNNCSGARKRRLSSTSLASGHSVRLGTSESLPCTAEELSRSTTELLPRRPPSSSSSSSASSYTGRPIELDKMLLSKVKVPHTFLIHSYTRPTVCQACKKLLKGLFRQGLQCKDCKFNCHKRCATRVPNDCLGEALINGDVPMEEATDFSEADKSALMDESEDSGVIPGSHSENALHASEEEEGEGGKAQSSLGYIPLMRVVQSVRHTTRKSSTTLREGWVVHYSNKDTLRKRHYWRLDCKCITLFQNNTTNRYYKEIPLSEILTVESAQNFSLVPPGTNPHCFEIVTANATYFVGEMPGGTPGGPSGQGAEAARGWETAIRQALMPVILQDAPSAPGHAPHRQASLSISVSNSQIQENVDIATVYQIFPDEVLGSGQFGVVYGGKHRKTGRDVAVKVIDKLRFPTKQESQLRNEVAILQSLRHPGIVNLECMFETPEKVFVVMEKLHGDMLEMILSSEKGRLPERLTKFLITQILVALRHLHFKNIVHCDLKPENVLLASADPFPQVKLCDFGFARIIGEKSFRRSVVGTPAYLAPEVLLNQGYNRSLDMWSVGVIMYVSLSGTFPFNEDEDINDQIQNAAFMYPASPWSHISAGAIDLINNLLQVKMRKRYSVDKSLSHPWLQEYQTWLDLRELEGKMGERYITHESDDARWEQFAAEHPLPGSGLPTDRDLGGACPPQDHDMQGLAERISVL
Conditions: at 1 µM.

The target in test [2] is T2, Serine/threonine-protein kinase D3 (Homo sapiens) (UniProt O94806).
T2 sequence (whole entry): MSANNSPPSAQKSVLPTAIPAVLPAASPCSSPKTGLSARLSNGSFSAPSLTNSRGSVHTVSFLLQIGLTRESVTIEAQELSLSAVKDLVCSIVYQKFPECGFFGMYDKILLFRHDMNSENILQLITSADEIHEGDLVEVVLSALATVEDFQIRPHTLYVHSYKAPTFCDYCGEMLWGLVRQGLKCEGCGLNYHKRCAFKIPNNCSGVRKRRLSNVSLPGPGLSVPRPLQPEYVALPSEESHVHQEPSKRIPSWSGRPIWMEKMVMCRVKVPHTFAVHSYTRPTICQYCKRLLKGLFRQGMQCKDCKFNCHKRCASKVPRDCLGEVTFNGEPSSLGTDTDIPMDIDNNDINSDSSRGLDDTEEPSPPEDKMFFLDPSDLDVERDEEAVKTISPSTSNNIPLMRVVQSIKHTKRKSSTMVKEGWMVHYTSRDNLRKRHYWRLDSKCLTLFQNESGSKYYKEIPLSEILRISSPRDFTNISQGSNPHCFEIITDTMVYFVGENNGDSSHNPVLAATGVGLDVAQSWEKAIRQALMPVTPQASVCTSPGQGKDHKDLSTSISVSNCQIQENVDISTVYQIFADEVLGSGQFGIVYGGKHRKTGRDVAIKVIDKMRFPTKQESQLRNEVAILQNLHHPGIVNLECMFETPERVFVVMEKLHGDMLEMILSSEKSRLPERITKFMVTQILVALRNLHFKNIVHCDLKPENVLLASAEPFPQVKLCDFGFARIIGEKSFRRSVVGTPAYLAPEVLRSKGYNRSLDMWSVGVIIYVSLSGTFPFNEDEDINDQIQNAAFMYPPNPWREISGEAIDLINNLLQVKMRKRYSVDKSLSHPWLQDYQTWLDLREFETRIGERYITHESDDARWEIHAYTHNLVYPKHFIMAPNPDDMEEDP
Conditions: at 0.1 µM.

Test [3] deals with T2, Serine/threonine-protein kinase D3 (Homo sapiens). Conditions: at 1 µM.
The target in test [4] is T3, cGMP-dependent protein kinase 1 (Homo sapiens) (UniProt Q13976).
T3 sequence (whole entry): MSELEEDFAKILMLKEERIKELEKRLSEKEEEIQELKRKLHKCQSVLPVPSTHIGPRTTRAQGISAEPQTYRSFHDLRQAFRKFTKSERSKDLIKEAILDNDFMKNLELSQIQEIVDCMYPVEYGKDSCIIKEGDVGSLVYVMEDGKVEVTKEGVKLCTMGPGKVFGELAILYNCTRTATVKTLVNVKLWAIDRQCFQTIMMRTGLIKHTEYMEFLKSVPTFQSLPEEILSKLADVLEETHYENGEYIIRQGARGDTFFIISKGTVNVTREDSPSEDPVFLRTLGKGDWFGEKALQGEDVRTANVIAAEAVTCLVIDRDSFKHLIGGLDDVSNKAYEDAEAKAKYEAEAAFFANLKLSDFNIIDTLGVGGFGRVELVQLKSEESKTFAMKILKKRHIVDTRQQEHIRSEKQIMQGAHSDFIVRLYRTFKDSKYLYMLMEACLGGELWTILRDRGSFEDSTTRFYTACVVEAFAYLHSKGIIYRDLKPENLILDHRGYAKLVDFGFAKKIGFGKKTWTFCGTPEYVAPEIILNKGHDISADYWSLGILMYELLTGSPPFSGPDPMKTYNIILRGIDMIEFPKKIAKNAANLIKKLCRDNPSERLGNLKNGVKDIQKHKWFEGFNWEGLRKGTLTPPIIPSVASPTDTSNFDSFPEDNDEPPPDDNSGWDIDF
Conditions: at 0.1 µM.

In test [5] the target is T3, cGMP-dependent protein kinase 1 (Homo sapiens). Conditions: at 1 µM.
In test [6] the target is T4, cGMP-dependent protein kinase 2 (Homo sapiens) (UniProt Q13237).
T4 sequence (whole entry): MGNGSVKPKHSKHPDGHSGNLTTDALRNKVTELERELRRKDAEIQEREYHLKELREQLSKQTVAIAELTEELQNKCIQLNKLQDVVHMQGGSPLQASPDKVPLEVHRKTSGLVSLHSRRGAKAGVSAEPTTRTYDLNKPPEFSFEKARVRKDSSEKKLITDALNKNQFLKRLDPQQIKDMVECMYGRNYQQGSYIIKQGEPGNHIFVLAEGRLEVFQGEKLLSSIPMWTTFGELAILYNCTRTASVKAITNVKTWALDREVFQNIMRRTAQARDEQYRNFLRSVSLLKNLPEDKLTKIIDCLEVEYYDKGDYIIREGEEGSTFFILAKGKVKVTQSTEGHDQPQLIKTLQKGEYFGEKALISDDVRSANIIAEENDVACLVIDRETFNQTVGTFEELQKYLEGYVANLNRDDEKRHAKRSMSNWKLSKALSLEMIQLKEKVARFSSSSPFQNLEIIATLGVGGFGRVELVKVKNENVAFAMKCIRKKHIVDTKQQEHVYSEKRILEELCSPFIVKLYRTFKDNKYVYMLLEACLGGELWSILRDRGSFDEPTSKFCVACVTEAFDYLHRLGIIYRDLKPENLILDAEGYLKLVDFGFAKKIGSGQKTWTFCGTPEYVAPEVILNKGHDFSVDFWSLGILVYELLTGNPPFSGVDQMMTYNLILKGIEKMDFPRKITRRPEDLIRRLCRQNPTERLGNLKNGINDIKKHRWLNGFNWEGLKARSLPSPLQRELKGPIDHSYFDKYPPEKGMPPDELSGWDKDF
Conditions: at 0.1 µM.

For test [7], the target named is T4, cGMP-dependent protein kinase 2 (Homo sapiens). Conditions: at 1 µM.
In test [8] the target is T5, cAMP-dependent protein kinase catalytic subunit PRKX (Homo sapiens) (UniProt P51817).
T5 sequence (whole entry): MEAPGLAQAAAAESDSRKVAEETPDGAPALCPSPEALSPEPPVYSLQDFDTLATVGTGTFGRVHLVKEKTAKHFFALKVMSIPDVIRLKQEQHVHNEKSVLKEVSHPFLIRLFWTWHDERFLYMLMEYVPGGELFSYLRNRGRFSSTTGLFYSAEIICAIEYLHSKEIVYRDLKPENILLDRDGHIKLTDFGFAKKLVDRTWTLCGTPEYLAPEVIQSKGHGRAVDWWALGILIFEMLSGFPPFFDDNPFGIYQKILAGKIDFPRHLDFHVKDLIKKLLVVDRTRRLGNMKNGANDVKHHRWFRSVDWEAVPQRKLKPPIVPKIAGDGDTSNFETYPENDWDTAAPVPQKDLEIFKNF
Conditions: at 0.1 µM.

Test [9] has as its target T5, cAMP-dependent protein kinase catalytic subunit PRKX (Homo sapiens). Conditions: at 1 µM.
In test [10] the target is Rho-associated protein kinase 1 (Homo sapiens) (UniProt Q13464). Conditions: at 0.1 µM.
Test [11] has the same target. Conditions: at 1 µM.
For test [12], the target named is Rho-associated protein kinase 2 (Homo sapiens) (UniProt O75116). Conditions: at 0.1 µM.
Test [13] has the same target. Conditions: at 1 µM.
In test [14] the target is Ribosomal protein S6 kinase alpha-1 (Homo sapiens) (UniProt Q15418). Conditions: at 0.1 µM.
Test [15] shares this target. Conditions: at 1 µM.
The target of test [16] is Ribosomal protein S6 kinase alpha-3 (Homo sapiens) (UniProt P51812). Conditions: at 0.1 µM.
For test [17] the target is unchanged. Conditions: at 1 µM.
Test [18] deals with Ribosomal protein S6 kinase alpha-2 (Homo sapiens) (UniProt Q15349). Conditions: at 0.1 µM.
The target is the same in test [19]. Conditions: at 1 µM.
Test [20] addresses Ribosomal protein S6 kinase alpha-6 (Homo sapiens) (UniProt Q9UK32). Conditions: at 0.1 µM.

Sequence of Ribosomal protein S6 kinase alpha-1 (Homo sapiens) (Q15418 whole entry): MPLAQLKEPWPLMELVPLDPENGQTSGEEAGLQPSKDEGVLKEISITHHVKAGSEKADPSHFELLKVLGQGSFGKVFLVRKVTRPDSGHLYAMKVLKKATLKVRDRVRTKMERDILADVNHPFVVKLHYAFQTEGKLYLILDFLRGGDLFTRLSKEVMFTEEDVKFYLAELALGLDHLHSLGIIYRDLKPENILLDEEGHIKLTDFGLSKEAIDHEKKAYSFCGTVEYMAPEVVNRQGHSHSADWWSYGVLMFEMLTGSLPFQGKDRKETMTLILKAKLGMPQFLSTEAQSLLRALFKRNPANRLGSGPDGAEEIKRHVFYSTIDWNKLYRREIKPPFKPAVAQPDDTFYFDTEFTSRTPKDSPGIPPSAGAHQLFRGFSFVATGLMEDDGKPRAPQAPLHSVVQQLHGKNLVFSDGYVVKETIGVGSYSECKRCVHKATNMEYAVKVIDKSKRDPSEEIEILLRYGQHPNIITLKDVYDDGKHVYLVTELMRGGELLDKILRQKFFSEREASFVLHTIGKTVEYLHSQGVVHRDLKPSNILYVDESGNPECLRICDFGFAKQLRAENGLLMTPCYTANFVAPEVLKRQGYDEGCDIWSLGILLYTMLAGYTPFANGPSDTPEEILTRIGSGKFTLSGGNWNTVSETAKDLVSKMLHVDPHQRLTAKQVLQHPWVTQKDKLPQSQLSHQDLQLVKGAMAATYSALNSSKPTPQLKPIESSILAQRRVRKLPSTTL
Sequence of Rho-associated protein kinase 1 (Homo sapiens) (Q13464 2-1354 limits assumed): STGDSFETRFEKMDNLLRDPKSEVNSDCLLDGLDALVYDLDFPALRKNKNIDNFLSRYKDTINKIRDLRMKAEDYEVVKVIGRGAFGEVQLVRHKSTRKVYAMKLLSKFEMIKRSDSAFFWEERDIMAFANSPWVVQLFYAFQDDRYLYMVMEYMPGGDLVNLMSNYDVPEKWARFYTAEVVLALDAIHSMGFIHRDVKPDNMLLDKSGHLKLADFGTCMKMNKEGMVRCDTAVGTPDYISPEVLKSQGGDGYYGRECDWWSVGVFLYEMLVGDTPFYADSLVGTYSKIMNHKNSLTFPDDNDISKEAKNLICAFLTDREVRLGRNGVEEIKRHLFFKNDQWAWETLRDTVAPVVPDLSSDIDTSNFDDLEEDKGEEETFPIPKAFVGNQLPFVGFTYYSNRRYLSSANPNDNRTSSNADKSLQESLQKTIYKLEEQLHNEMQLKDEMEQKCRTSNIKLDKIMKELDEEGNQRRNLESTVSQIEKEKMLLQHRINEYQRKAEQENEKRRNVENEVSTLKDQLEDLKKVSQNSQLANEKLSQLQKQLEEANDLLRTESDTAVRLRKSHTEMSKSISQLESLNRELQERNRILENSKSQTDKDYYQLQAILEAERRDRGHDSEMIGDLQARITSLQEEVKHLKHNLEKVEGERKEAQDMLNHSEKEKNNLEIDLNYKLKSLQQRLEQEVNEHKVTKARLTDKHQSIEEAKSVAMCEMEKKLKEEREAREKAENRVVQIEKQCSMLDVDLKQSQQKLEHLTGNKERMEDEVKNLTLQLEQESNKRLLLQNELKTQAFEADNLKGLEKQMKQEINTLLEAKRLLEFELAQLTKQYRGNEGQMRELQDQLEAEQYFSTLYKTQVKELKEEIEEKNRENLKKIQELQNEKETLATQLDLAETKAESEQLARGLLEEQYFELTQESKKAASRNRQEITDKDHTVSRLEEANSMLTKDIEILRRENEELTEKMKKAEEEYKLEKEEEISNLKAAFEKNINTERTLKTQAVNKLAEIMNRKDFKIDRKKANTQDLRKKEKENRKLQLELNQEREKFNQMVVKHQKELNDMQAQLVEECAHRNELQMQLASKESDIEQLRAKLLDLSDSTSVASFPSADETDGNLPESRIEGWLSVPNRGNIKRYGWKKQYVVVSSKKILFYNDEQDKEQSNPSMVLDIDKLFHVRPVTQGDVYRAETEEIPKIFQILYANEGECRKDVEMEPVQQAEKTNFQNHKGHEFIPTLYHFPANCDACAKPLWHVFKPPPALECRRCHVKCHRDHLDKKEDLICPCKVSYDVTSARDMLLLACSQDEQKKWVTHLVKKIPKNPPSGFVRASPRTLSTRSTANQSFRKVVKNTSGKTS
Sequence of Rho-associated protein kinase 2 (Homo sapiens) (O75116 whole entry, looked up): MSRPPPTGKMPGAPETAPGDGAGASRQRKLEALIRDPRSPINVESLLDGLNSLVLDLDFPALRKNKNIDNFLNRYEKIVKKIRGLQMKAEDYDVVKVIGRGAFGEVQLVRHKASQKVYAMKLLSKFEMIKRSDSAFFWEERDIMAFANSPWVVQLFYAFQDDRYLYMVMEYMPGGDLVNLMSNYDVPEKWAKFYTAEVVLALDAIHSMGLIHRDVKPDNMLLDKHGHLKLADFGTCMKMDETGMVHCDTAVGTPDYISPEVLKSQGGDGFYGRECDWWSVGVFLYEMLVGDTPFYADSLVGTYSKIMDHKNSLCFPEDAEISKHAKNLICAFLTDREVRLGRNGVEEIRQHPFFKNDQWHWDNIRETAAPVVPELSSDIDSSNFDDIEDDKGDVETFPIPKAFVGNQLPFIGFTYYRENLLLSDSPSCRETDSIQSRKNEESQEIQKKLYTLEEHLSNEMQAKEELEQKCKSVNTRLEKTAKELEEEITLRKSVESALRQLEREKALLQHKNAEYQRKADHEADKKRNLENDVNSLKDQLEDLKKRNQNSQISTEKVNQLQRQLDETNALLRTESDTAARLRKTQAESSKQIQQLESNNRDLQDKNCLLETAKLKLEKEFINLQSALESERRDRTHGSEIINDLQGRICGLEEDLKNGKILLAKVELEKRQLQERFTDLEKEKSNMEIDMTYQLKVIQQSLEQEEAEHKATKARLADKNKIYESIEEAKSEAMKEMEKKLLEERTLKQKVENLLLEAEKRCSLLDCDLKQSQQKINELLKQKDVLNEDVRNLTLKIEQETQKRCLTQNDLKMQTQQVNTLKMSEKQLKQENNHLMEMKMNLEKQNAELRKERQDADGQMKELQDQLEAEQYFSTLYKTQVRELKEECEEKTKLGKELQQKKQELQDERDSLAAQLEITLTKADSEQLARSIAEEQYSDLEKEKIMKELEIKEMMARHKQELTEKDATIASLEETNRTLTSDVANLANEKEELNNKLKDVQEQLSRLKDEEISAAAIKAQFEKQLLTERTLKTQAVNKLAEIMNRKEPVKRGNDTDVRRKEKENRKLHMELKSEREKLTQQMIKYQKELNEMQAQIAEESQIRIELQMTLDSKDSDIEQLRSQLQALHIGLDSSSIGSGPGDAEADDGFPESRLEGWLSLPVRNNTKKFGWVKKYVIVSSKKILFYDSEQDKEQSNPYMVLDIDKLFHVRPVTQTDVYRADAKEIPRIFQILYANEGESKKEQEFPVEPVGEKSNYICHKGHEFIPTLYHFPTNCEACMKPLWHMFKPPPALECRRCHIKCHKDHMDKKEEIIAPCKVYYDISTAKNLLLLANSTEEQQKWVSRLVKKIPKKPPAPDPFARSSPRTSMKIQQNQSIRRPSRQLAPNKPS
Sequence of Ribosomal protein S6 kinase alpha-3 (Homo sapiens) (P51812 whole entry): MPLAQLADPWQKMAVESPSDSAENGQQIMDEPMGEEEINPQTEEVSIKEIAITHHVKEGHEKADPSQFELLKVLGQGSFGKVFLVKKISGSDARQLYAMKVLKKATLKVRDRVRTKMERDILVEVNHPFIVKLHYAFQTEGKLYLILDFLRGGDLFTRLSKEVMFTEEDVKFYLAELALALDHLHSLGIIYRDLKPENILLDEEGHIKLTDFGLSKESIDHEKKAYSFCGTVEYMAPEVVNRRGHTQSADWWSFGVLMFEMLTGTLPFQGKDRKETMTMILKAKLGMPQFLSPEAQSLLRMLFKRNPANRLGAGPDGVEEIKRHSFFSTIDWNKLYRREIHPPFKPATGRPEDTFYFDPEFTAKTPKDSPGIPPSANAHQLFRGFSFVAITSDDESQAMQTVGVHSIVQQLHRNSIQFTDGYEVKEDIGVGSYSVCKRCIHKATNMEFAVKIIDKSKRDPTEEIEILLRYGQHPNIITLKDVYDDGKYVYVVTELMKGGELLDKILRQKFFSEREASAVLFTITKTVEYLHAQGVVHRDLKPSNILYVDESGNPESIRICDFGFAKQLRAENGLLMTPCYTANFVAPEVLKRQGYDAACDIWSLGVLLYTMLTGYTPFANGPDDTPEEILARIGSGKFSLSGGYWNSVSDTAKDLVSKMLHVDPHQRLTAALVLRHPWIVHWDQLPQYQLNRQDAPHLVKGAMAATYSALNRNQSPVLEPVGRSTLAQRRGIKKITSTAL
Sequence of Ribosomal protein S6 kinase alpha-2 (Homo sapiens) (Q15349 whole entry): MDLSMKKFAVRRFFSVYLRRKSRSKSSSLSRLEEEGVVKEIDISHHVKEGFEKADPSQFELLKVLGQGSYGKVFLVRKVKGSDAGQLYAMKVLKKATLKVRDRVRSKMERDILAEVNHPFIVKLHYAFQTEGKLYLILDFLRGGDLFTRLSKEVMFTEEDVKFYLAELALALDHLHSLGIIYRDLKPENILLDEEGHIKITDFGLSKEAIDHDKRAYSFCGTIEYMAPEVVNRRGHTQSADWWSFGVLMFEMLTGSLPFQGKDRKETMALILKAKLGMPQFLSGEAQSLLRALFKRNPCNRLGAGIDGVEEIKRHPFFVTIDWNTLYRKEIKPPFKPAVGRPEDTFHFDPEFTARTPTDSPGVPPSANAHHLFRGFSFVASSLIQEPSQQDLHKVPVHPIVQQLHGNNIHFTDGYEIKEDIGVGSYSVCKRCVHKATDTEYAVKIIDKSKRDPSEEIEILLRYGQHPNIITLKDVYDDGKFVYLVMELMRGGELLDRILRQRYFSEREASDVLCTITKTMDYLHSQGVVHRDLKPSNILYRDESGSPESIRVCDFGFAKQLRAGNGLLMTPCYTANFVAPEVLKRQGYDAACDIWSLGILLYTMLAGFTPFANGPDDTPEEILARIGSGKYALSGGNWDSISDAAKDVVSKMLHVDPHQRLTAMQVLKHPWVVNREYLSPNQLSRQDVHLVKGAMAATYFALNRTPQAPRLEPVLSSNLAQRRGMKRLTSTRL

By inhibition is commonly meant the drop in the measured response relative to a control, in per cent. As to `Cc1ccc(O)cc1Nc1ccnc2ccc(S(C)(=O)=O)cc12`, the inhibition in [1] came to 33.2%; in test [2], 6.86%; in test [3], 22.7%; in test [4], 2.84%; in [5], 4.22%; in [6] it was 1.71%. Further, the inhibition turned out to be 4.03% in [7]; 2.75% in test [8]; 4.14% in test [9]; 1.34% in [10]; 1.52% in test [11]; 4.28% in test [12]. Besides, the inhibition in [13] came to 5.46%; in [14], 2.4%; in [15], 0.29%; in test [16] it was 0.8%; in test [17], 1.28%; in [18], 3.52%. The figures for the inhibition in test [19] and in test [20] were 3.02% and 2.13%, respectively.
`Cc1ccc(Nc2ccnc(Nc3cccc(C(N)=O)c3)n2)cc1O`: the inhibition in test [1] is 10.1%; in test [2] it was -0.05%; in test [3], 9.43%; in [4] it was 1.11%; in test [5], 3.77%; in test [6] it was 2.93%. For the same compound, the inhibition in test [7] worked out at 7.68%; in test [8], 1.82%; in test [9], 2.66%; in test [10], 0.56%; in test [11] it was 5.78%; in test [12], 4.11%. In addition, the inhibition in test [13] was 13.6%; in test [14], 2.41%; in test [15], 3.62%; in test [16], 1.82%; in [17], 2.23%; in test [18], 1.81%. The values for the inhibition in test [19] and in test [20] were 3.37% and 2.28%, respectively.
Consider `COc1cc(/C=N/Nc2ncnc3c2cnn3C(C)C)ccc1O`, for which the inhibition in [1] is 1.41%; in test [2] it was 1.37%; in test [3], 1.6%; in [4], 3.26%; in test [5] it was 3.14%; in test [6] it was 0.71%. The inhibition in test [7] was determined as 2.16%; in [8], 0.57%; in test [9] it was 0.81%; in [10], 0.31%; in test [11], 4.3%; in [12] it was 0.86%. For the same compound, the inhibition was found to be 2.83% in [13]; 10.4% in [14]; 1.08% in test [15]; 0.95% in [16]; 1.27% in test [17]; 1.98% in [18]. The inhibition came out at 2.99% in test [19] and 1.4% in test [20].
